# Results as given in PubChem BioAssay (Tox21).
# A number with no mark means an inactive call. Records with an inconclusive call do not appear. A call without a number means that no potency is given here. Activity calls are given as the source filed them. Unless noted, calls come from the whole dose curve; as a rule, active = well fitted curve in the direction sought with a large enough effect in the repeat runs; inconclusive = weak or mixed curves; inactive = no such curve, though single readings can be large; an effect the other way counts as inactive or inconclusive.
# Assays:
# [1] = qHTS assay for small molecule agonists of the p53 signaling pathway (AID 651631; calls by dose curve; note: nearly all actives have a fitted effect of over 15% in size)
# Procedure, shortened: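 Read-out is beta-lactamase FRET fluorescence measured 2 h after substrate addition at room temperature, in HCT-116 cells with a p53 response element-driven reporter exposed to compounds for 16 h at 37 °C.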
# [2] = qHTS assay for small molecules that induce genotoxicity in human embryonic kidney cells expressing luciferase-tagged ATAD5 (AID 651632); note: nearly all actives have a fitted effect of over 15% in size
# Procedure, shortened: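 Cells were seeded at 2,000 per well, dosed with compound, and incubated 16 hr at 37C in 5% CO2. Luciferase activity was then quantified after a 30 min room-temperature incubation with Amplite.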
# [3] = qHTS assay for small molecule agonists of the p53 signaling pathway - cell viability (AID 651633; calls by dose curve;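 note: p53RE-bla HCT reporter cells with a stable beta-lactamase p53 reporter; series mostly up to about 83 µM; nearly all actives have a fitted effect of over 30% in size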)
# Procedure, shortened: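 Viability counter-read: CellTiter-Glo luminescence (30 min, room temperature) in the same p53RE-bla plates. These plates had been exposed to compounds for 16 h at 37 C.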
# [4] = qHTS assay for small molecules that induce genotoxicity in human embryonic kidney cells expressing luciferase-tagged ATAD5 - cell viability (AID 651634; calls by dose curve; note: nearly all actives have a fitted effect of over 25% in size)
# Procedure, shortened: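 Cells (HEK293T, luciferase-tagged ATAD5) are seeded at 2,000 per well, dosed with compound or DMSO vehicle, and incubated 15.5 hr at 37C and 5% CO2. CellTiter-Fluor is added for 30 min before fluorescence is measured.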
# [5] = qHTS assay to test for compound auto fluorescence at 590 nm (red) in HepG2 cells (AID 720674)
# Procedure, shortened: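 1 hr compound incubation on HepG2 cells, 37 C, 5% CO2; plate read ex 540 nm / em 590 nm; intensities reported as Rose Bengal sodium equivalents.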
# [6] = qHTS assay to test for compound auto fluorescence at 535 nm (green) in HepG2 cells (AID 720675)
# [7] = qHTS assay to test for compound auto fluorescence at 590 nm (red) in HEK293 cells (AID 720679)
# Procedure, shortened: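 Intensity at 540nm excitation and 590nm emission is reported as Rose Bengal sodium-equivalent autofluorescence. Measurements followed overnight exposure (37C, 5% CO2) of HEK293 cells, 2,000 per well, to 23 nL compound.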
# [8] = qHTS assay to test for compound auto fluorescence at 535 nm (green) in HEK293 cells (AID 720680)
# [9] = qHTS assay to test for compound auto fluorescence at 460 nm (blue) in HEK293 cell free culture (AID 720681)
# Procedure, shortened: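 Blue fluorescence (Ex 405/Em 460 nm, triamterene-equivalent) was read immediately after pin transfer of compound or DMSO into medium (DMEM, 10% FBS) without cells.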
# [10] = qHTS assay to test for compound auto fluorescence at 535 nm (green) in HEK293 cell free culture (AID 720682)
# Procedure, shortened: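 Fluorescein serves as the green reference fluorophore; each compound's intrinsic emission at 535 nm (excitation 485 nm) is reported as an equivalent amount of that dye, measured in serum-containing DMEM without cells.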
# [11] = qHTS assay to test for compound auto fluorescence at 590 nm (red) in HEK293 cell free culture (AID 720683)
# Procedure, shortened: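 Red-channel autofluorescence of compounds in culture medium (DMEM, 10% FBS), no cells, measured at 540/590 nm. Rose Bengal sodium is the reference fluorophore for equivalence.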
# [12] = qHTS assay to test for compound auto fluorescence at 590 nm (red) in HepG2 cell free culture (AID 720684)
# Procedure, shortened: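 No cells present: MEM + 10% FBS only. Compound pinned in, red label read (540/590 nm). Activity = fluorescence equivalent to Rose Bengal sodium.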
# [13] = qHTS assay to test for compound auto fluorescence at 460 nm (blue) in HepG2 cell free culture (AID 720685)
# Procedure, shortened: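 Cell-free plates of MEM plus 10% FBS received 23 nL compound or DMSO vehicle; blue-channel (405/460 nm) intensity scored against triamterene as reference fluorophore.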
# [14] = qHTS assay to test for compound auto fluorescence at 535 nm (green) in HepG2 cell free culture (AID 720686)
# [15] = qHTS assay to test for compound auto fluorescence at 460 nm (blue) in HepG2 cells (AID 720687)
# Procedure, shortened: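 Blue-channel autofluorescence (Ex/Em 405/460 nm, triamterene-equivalent) was measured after 1 hr compound exposure at 37 C, 5% CO2. Cells were HepG2, plated overnight at 37 C in MEM plus 10% FBS.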
# [16] = target: Glucocorticoid receptor (Homo sapiens) (UniProt P04150); experiment: qHTS assay to identify small molecule agonists of the glucocorticoid receptor (GR) signaling pathway (AID 720691; active = well fitted activation curve with a large enough effect in the signal ratio in the repeat runs, not every such curve was filed as active; the % refers to the signal ratio; note: potency is the fitted concentration of half-maximal effect)
# Procedure, shortened: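 Steps: seed GR-bla HeLa cells, incubate 4 h at 37 C/5% CO2; pin-transfer DMSO-dissolved compounds; incubate 18 h at 37 C; add LiveBLAzer B/G FRET substrate; after 2 h at room temperature, measure fluorescence.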
# [17] = target: Glucocorticoid receptor (Homo sapiens) (UniProt P04150); experiment: qHTS assay to identify small molecule antagonists of the glucocorticoid receptor (GR) signaling pathway (AID 720692; active = well fitted inhibition curve with a large enough effect in the signal ratio in the repeat runs, not every such curve was filed as active; the % refers to the signal ratio)
# Procedure, shortened: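 Antagonism was scored as loss of dexamethasone-driven (5 nM final) reporter signal in HeLa cells bearing a glucocorticoid response element–beta-lactamase construct, after 18 h compound exposure at 37 C and 2 h FRET substrate loading.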
# [18] = qHTS assay for small molecule disruptors of the mitochondrial membrane potential - cell viability (AID 720634; calls by dose curve;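 note: human HepG2 liver cancer cells; series mostly up to about 83 µM; nearly all actives have a fitted effect of over 20% in size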)
# Procedure, shortened: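 Cytotoxicity was measured by ATP quantitation in HepG2 wells that had first been treated with compound for 1 hr and stained with m-MPI dye; CellTiter-Glo incubation was 30 min at room temperature.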
# [19] = qHTS assay to test for compound auto fluorescence at 460 nm (blue) in HEK293 cells (AID 720678)
# Procedure, shortened: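 HEK293, 2,000 cells/well, 10% dialyzed FBS; attach 4-5 hr 37C; pin compound or DMSO; o/n 37C/5% CO2; fluorescence 405/460 nm; triamterene-equivalent units.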
# [20] = qHTS assay for small molecule disruptors of the mitochondrial membrane potential (AID 720635)
# Procedure, shortened: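 Mitochondrial membrane potential tracked with Mito-MPS dye, red aggregates (ex 540/em 590 nm) against green monomers (ex 490/em 535 nm). Compound treatment 1 hr at 37C, dye 30 min in HepG2.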
# Chain of Glucocorticoid receptor (Homo sapiens) (P04150 whole entry, looked up): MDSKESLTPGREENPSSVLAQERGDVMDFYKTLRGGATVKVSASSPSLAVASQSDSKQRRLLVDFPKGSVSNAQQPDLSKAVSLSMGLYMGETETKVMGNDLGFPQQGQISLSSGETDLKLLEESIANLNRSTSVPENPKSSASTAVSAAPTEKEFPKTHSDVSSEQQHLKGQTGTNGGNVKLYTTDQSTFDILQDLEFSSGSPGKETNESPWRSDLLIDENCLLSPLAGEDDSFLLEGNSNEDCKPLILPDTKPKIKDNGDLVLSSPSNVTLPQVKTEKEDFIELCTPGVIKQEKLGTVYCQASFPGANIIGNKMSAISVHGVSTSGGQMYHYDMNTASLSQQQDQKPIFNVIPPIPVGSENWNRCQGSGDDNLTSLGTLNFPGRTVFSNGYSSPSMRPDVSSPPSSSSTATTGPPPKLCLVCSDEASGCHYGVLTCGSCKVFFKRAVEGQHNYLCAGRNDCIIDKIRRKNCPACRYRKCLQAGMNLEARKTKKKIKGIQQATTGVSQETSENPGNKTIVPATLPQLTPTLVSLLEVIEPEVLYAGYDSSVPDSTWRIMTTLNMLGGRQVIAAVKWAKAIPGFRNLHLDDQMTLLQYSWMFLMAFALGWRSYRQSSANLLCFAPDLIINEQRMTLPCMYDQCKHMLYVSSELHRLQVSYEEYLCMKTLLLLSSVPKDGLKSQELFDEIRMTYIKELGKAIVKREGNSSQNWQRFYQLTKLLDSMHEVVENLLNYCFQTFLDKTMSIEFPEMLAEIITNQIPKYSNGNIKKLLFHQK
smiles,measurement,setting,value
CCNP(=S)(OC)O/C(C)=C/C(=O)OC(C)C (stereo not drawn),Potency,[1],inactive
same,outcome,[2],inactive
same,Potency,[3],inactive
same,Potency,[4],inactive
same,outcome,[5],inactive
same,outcome,[6],inactive
same,outcome,[7],inactive
same,outcome,[8],inactive
same,outcome,[9],inactive
same,outcome,[10],inactive
same,outcome,[11],inactive
same,outcome,[12],inactive
same,outcome,[13],inactive
same,outcome,[14],inactive
same,outcome,[15],inactive
same,Potency,[16],inactive
same,Potency,[17],inactive
CN(C)CCc1c[nH]c2cccc(OP(=O)(O)O)c12,outcome,[2],inactive
same,Potency,[3],inactive
same,Potency,[4],inactive
same,Potency,[18],inactive
same,outcome,[5],inactive
same,outcome,[6],inactive
same,outcome,[19],inactive
same,outcome,[7],inactive
same,outcome,[8],inactive
same,outcome,[9],inactive
same,outcome,[11],inactive
same,outcome,[12],inactive
same,outcome,[13],inactive
same,outcome,[14],inactive
same,outcome,[15],inactive
Clc1cc2c(cc1Cl)Oc1cc(Cl)c(Cl)cc1O2,activation,[1],-5.64% [at 0.337 µM]
same,activation,[2],0.775% [at 0.33 µM]
same,"activity change, negative = cytotoxicity",[3],-8.49% [at 0.33 µM]
same,"activity, negative = cytotoxicity",[4],15.1% [at 0.33 µM]
same,"fluorescence, relative to Rose Bengal",[5],-0.0382% [at 0.37 µM]
same,"fluorescence, % of fluorescein control",[6],-0.0272% [at 0.37 µM]
same,"fluorescence, % of fluorescent control",[7],0.175% [at 0.37 µM]
same,"fluorescence, % of fluorescein",[8],0.0035% [at 0.37 µM]
same,"fluorescence, % of fluorescent control",[9],-0.0164% [at 0.37 µM]
same,activity change,[10],-0.0409% [at 0.37 µM]
same,"fluorescence, % of fluorescent control",[11],0.0291% [at 0.37 µM]
same,"fluorescence, % of fluorescein control",[14],-0.0284% [at 0.37 µM]
same,"fluorescence, % of fluorescent control",[15],-0.0066% [at 0.37 µM]
same,activation,[16],-3.18% [at 0.28 µM]
same,"activity change, negative = inhibition",[17],-20.7% [at 0.284 µM]
Cc1ccc(-c2nc3ccc(C)cn3c2CC(=O)N(C)C)cc1,Potency,[1],inactive
same,Potency,[3],inactive
same,Potency,[4],inactive
same,outcome,[5],inactive
same,outcome,[6],inactive
same,outcome,[19],inactive
same,outcome,[7],inactive
same,outcome,[8],inactive
same,outcome,[9],inactive
same,outcome,[10],inactive
same,outcome,[11],inactive
same,outcome,[13],inactive
same,outcome,[14],inactive
same,outcome,[15],inactive
same,Potency,[16],23.9 µM (active)
c1cncc([C@@H]2CCCCN2)c1,Potency,[1],inactive
same,outcome,[2],inactive
same,Potency,[3],inactive
same,outcome,[5],inactive
same,outcome,[6],inactive
same,outcome,[19],inactive
same,outcome,[7],inactive
same,outcome,[8],inactive
same,outcome,[9],inactive
same,outcome,[10],inactive
same,outcome,[11],inactive
same,outcome,[12],inactive
same,outcome,[13],inactive
same,outcome,[14],inactive
same,outcome,[15],inactive
same,Potency,[16],inactive
same,Potency,[17],inactive
C[C@]12C=CC(=O)C=C1CC[C@@H]1[C@@H]2CC[C@@]2(C)[C@H]1CC[C@]2(C)O,outcome,[2],inactive
same,Potency,[3],inactive
same,Potency,[4],inactive
same,Potency,[18],inactive
same,Potency,[20],inactive
same,outcome,[5],inactive
same,outcome,[6],inactive
same,outcome,[19],inactive
same,outcome,[7],inactive
same,outcome,[8],inactive
same,outcome,[9],inactive
same,outcome,[10],inactive
same,outcome,[11],inactive
same,outcome,[12],inactive
same,outcome,[13],inactive
same,outcome,[14],inactive
same,outcome,[15],inactive
CCc1cc(OC)c(C[C@H](C)N)cc1OC,Potency,[1],inactive
same,outcome,[2],inactive
same,Potency,[3],inactive
same,Potency,[4],inactive
same,outcome,[5],inactive
same,outcome,[6],inactive
same,outcome,[7],inactive
same,outcome,[8],inactive
same,outcome,[9],inactive
same,outcome,[10],inactive
same,outcome,[11],inactive
same,outcome,[13],inactive
same,outcome,[14],inactive
same,outcome,[15],inactive
same,Potency,[16],inactive
same,Potency,[17],inactive
CNC(=O)O/N=C(/CSC)C(C)(C)C,Potency,[1],inactive
same,outcome,[2],inactive
same,Potency,[3],inactive
same,Potency,[4],inactive
same,outcome,[5],inactive
same,outcome,[6],inactive
same,outcome,[19],inactive
same,outcome,[7],inactive
same,outcome,[8],inactive
same,outcome,[10],inactive
same,outcome,[11],inactive
same,outcome,[12],inactive
same,outcome,[13],inactive
same,outcome,[14],inactive
same,outcome,[15],inactive
same,Potency,[16],inactive
